# Target: SNRNP70
# Assay: pooled miR-30 sensor sort-seq; sequence = guide strand
# Settings: shRNA
# Also: reference of the scale not given here.
row,Sequence,sensor-assay potency score (higher = more potent)
1,TTTGATAGGTCCGTACACCTCA,0.253
2,TTCATGTGGCAGTTTCTCCAGG,-0.18
3,TTGCTGTCGCCGCTCAATCTTT,-1.5

# Target: SNRPD1
# Assay: as above
# Settings: shRNA
row,Sequence,sensor-assay potency score (higher = more potent)
1,TCTTCCTGCAACAGCTTCCCTT,-1.09
2,TTCAACATCCACAAGTAGTGTA,0.419
3,TTAAGATGTGTATTCATGCTGA,-0.136
4,TACAGGTTCTCTGTTCTTCAGG,-0.643
5,TCAACATCCACAAGTAGTGTAT,-0.261
6,TTCTCTGTTCTTCAGGGTCATT,-1.71
7,TCTGGTAGAATAAAATACCGAA,0.138
8,TATCCAGAGGTAAACTGTCTGG,-1.01
9,TCATGCTGACATCCACACCTGT,-0.408
10,TAGAATAAAATACCGAATGTTA,-0.767
11,TGTGATTGTTCCATGGACCTGT,1.16
12,TAGATTTCACCTTAGGTTCAAC,-0.589

# Target: SNTG1
# Assay: as above
# Settings: shRNA
row,Sequence,sensor-assay potency score (higher = more potent)
1,TAGCACACATGCATAGGTCTTG,0.196
2,TTGGAGCACATGCACAATCTTC,-1.22
3,TTAGAGTCACTTCTTCTCCAGC,-1
4,TTGTCTTCTGATGGTCACCGTT,-1.02
5,TTATCTGTAGAATTGCATCTCC,0.36
6,TTTGTTGCAGCATCAAAGCAGA,-0.518
7,TGACTTTCTAGCACACATGCAT,-0.281
8,TTTAATATTGTGCTTTGTGAGA,-0.565
9,TGAAGCACTGTTTCCGTCGGTC,-0.425
10,TAATGTGTCTGTATTGTTGGGA,0.882
11,TTGCTCGTGGTAGCAGAGCTGG,-1.52
12,TAGGTCTTGCACTGTATCCGTT,-0.173

# Target: SNX19
# Assay: as above
# Settings: shRNA
row,Sequence,sensor-assay potency score (higher = more potent)
1,TTCTACTCTGTCACTGTCCATG,-0.887
2,TACTCTGTCACTGTCCATGTTT,-0.134
3,TTAATATACAGCACTTCCCTGT,0.105
4,TTATTGAGGTGACAGCTCGATC,-1.16
5,TACTTCACAGTATAGAGTGTGT,-0.265
6,TAACTCTACTTCCCTGACCTGG,-0.776
7,TTTCTTCACACATCCCACCCAA,-0.125
8,TAAAGGACTGATTATAACCGTA,-0.44
9,TGAGGTGACAGCTCGATCCAGC,0.362
10,TAGATCTGGTTTCTCCTCCAGA,-0.172
11,TGAACTTTCGTAGATCTGGTTT,-0.266
12,TTTCCAGTAACTTTGTCTGTTT,-0.546

# From the OligoGym collection
